Consider 28 compounds from PubChem BioAssay (NCI).

About 83,000 compounds went through this panel and 20% of them were active in at least one assay; those are over-represented in the sample as a whole.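 Method: cells in 96-well plates; compound added at one concentration; 48 h incubation; percent growth measured; values under 10 scored active.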 Activity calls are given as the source filed them.

The subject of the first test is NCI-H522 lung. Briefly: NCI-60 one-dose screen, 48 h (100 = growth as untreated, 0 = no growth, -100 = all killed). As to conditions: 10 µM.
On to `Nc1ccccc1NC(=O)c1ccc(CCCC(=O)Nc2ccc(C3CC3N)cc2)cc1` (stereo not given), for which the growth is -34.4% (active).
Consider `COc1cc2c3c(n(C4CCN(C)CC4)c(=O)c2cc1OC)-c1cc2c(cc1C3=O)OCO2`, for which the growth was 8.85% (active).
Same read-out and setting: for `COc1ccc(C(=O)CSc2nc(-c3cc(OC)ccc3OC)cc(-c3ccc(OC)cc3)c2C#N)cc1` the value was 81.6% (inactive); for `Nc1ccc(-c2cccs2)cc1NC(=O)c1ccc(CCCC(=O)Nc2ccc(C3CC3N)cc2)cc1` (stereo not given), 53.6% (inactive).
On the same count and under the same terms, the value for `S=C1N(c2ccccc2)CN(C2CCCCC2)CN1c1ccccc1` was -29.7% (active); that for `CCOC(=O)c1sc2ncnc(Nc3ccc(NC(=O)Nc4ccc(Cl)cc4)cc3)c2c1C` was 54.1% (inactive); that for `COc1cc2c3c(n([C@@H]4CCOC4)c(=O)c2cc1OC)-c1cc2c(cc1C3=O)OCO2` was 17.5% (inactive).
Still for that read-out and setting: the value for `COc1cc2cc(Oc3ccc(NC(=O)c4cccc(C(F)(F)F)c4)cc3)c(C)nc2cc1OC` was 28.9% (inactive); that for `CCOC(=O)c1sc2ncnc(Nc3ccc4c(cnn4C(=O)Nc4ccccc4)c3)c2c1C` was 64.5% (inactive).

The next test concerns A549/ATCC NSCLC. The description is as above. To be noted: 10 µM.
For `O=C1Cc2cc(CCN3CCN(c4nsc5ccccc45)CC3)c(Cl)cc2N1`, the growth was 95.4% (inactive).
On the same count and under the same terms, the value for `Nc1ccccc1NC(=O)c1ccc(CCCC(=O)Nc2ccc(C3CC3N)cc2)cc1` (stereo not given) was 34.8% (inactive); that for `COc1cc2c3c(n(C4CCN(C)CC4)c(=O)c2cc1OC)-c1cc2c(cc1C3=O)OCO2` was 55% (inactive); that for `COc1ccc(CCN2CCC(Nc3nc4ccccc4n3Cc3ccc(F)cc3)CC2)cc1` was 28.7% (inactive).
In the case of `CNC(=O)c1c(I)c(NC(C)=O)c(I)c(C(=O)O)c1I`, the growth was 105% (inactive).
With `Nc1cc(-c2ccncc2)c[nH]c1=O`, the growth is 106% (inactive).
With `COc1ccc2c(c1)C(CC(=O)NN)CCC2` (stereo not given), the growth was 93.4% (inactive).
On the same count and under the same terms, for `CCCCc1oc2ccccc2c1C(=O)c1cc(I)c(OCCN(CC)CC)c(I)c1` the value was 9.9% (active).
The same measure, in the same setting: for `Clc1ccc2c(c1)C(N1CCNCC1)=Nc1ccccc1O2` the value was 65% (inactive).
Still for that read-out and setting: for `COc1ccc(Cc2cnc(N)nc2N)cc1OC` the value was 101% (inactive).
`COc1ccc(C(=O)CSc2nc(-c3cc(OC)ccc3OC)cc(-c3ccc(OC)cc3)c2C#N)cc1`: the growth was 78.6% (inactive).
Still for that read-out and setting: the value for `Nc1ccc(-c2cccs2)cc1NC(=O)c1ccc(CCCC(=O)Nc2ccc(C3CC3N)cc2)cc1` (stereo not given) was 72.1% (inactive).
On the same count and under the same terms, the value for `CCCCCOC(=O)Nc1nc(=O)n(C2O[C@H](C)[C@@H](O)[C@H]2O)cc1F` (stereo not given in full) was 98% (inactive); that for `C[C@@H](O)[C@H]1C(=O)N2C(C(=O)O)=C(SCCN=CN)C[C@H]12` was -14.9% (active); that for `CCCCC(CC)CN=C(N)NC(N)=NCCCCCCN=C(N)NC(N)=NCC(CC)CCCC` (stereo not given) was -87.1% (active).
The same measure, in the same setting: the value for `CO[C@H]1CC(O[C@@H]2/C(C)=C/C[C@@H]3C[C@@H](C[C@]4(C=C[C@H](C)[C@@H](C5CCCCC5)O4)O3)OC(=O)[C@@H]3C=C(C)[C@@H](O)[C@H]4OC/C(=C\C=C\[C@@H]2C)[C@]43O)O[C@@H](C)C1O[C@H]1C[C@H](OC)[C@@H](O)[C@H](C)O1` (stereo not given in full) was -79.7% (active); that for `CC1/C=C/C=C/C=C/C=C/C=C/C=C/C=C/C(O[C@@H]2O[C@H](C)[C@H](O)[C@@H](O)[C@@H]2N)CC(O)C(C(=O)O)C(O)CC(=O)CC(O)CC(O)CC(O)CC(=O)CCCC(=O)CC(=O)OC1C(C)CC(C)C(O)CC(=O)c1ccc(N)cc1` (stereo not given in full) was -100% (active); that for `S=C1N(c2ccccc2)CN(C2CCCCC2)CN1c1ccccc1` was 45.5% (inactive).
In the case of `C#C[C@]1(O)CCC2C3CCc4cc(OC5CCCC5)ccc4C3CC[C@@]21C` (stereo not given in full), the growth is 65.9% (inactive).
The same measure, in the same setting: for `CC(=O)[C@@]12O[C@](C)(c3ccccc3)O[C@@H]1CC1C3CCC4=CC(=O)CC[C@]4(C)C3CC[C@@]12C` (stereo not given in full) the value was 70.7% (inactive); for `COc1ccc2nc3cc(Cl)ccc3c(Nc3cc(CN4CCCC4)c(O)c(CN4CCCC4)c3)c2n1`, 9.53% (active).
As for `CCc1cc(Cl)c(OC)c(C(=O)NCC2CCCN2CC)c1O` (stereo not given), the growth was 95.6% (inactive).
Same read-out and setting: the value for `CCOC(=O)c1sc2ncnc(Nc3ccc(NC(=O)Nc4ccc(Cl)cc4)cc3)c2c1C` was 54.5% (inactive).
Same read-out and setting: for `Cc1cc(C(C#N)c2ccc(Cl)cc2)c(Cl)cc1NC(=O)c1cc(I)cc(I)c1O` (stereo not given) the value was 71.3% (inactive); for `COc1cc2c3c(n([C@@H]4CCOC4)c(=O)c2cc1OC)-c1cc2c(cc1C3=O)OCO2`, 30.4% (inactive); for `C[N+]1(CCCCC[N+]2(C)CCCC2)CCCC1`, 76.2% (inactive).
